Percent response FL1 and percent response FL8 data for 36 compounds are collected here from PubChem BioAssay AID588765 (NMMLSC, 2011).

The structures appear in SMILES notation. Where “and” joins values, the source holds several entries; their conditions need not be identical. Equal entries are not always repeated. Among all 1,100 compounds or so, fewer than 10 were called active.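 How the source made its calls: active means percent response below a set limit in fluorescence channel 1 and below 50% in channel 8; inactive means the rest.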 Only a sample is shown.

The nature of the experiment: fluorescent artefacts in FAP flow readout – cell-based, FAP fluorogen, flow cytometry, cherry pick 1, artefact control for beta2AR agonist internalization project, confirmation (AID 588765).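 Further: low percent response here flags compound autofluorescence meaning a false positive.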 Particulars: Am2.2 cells, fluorescence counterscreen, at 10 µM, stronger effect = lower value; percent response FL8: measured here: FL8 channel fluorescence. (In flow cytometry, cells or beads pass a laser one at a time.)
With `O=C1C(=O)N(CC2COc3ccccc3O2)c2ccccc21` (configuration not stated), the percent response FL1 is 108% (inactive) and the percent response FL8 came to 112%.

Regarding `COc1ccc(-n2nc3c(N4CCC(C(=O)NCc5ccccc5)CC4)nnc(C)c3c2C)cc1`, the percent response FL1 was 130% (inactive) and the percent response FL8 was 115%.

On to `CCCOc1ccc(C(=O)C(CCC(CNCC)C(=O)c2ccc(OCCC)cc2)CNCC)cc1` (configuration not stated), for which the percent response FL1 is 82.8% (inactive) and the percent response FL8 came to 76.7%.

For `O=C(NCCCn1ccnc1)C1CCCN(S(=O)(=O)c2cc(Cl)ccc2Cl)C1` (configuration not stated), the percent response FL1 was 8.86% (inactive) and the percent response FL8 came to 109%.

Turning to `COc1cc(C#Cc2ccc3cc(CCCO)oc(=O)c3c2)cc(OC)c1`, the percent response FL1 was 92.6% (inactive) and the percent response FL8 amounted to 102%.

Consider `CCCCCCCCCCOC(=O)Cn1c(COc2ccc(C)cc2)[n+](C)c2ccccc21`, for which the percent response FL1 was 120% (inactive) and the percent response FL8 stood at 113%.

`CC(=O)c1ccc(NC(=O)c2ccc3c(Cl)c4c(nc3c2)CCCC4)cc1`: the percent response FL1 was 52.7% (inactive) and the percent response FL8 stood at 89.7%.

As to `CCOC(=O)c1ccc(NC(=O)Cn2nnc(-c3ccc(C)cc3)n2)cc1`, the percent response FL1 is 12.2% (inactive) and 8.97% (inactive); the percent response FL8 was 98.7% and 110%.

With `O=S(=O)(Nc1ccc2[nH]ncc2c1)c1ccccc1Cl`, the percent response FL1 is 86% (inactive) and the percent response FL8 is 87.7%.

For `COc1ccc(C(CCNCc2ccccc2F)c2ccc(F)cc2)cc1` (configuration not stated), the percent response FL1 was 101% (inactive) and the percent response FL8 turned out to be 110%.

Consider `Cc1cc(S(=O)(=O)N2CCOCC2)ccc1OCC(=O)Nc1cccc(C(F)(F)F)c1`, for which the percent response FL1 is 97.5% (inactive) and the percent response FL8 stood at 108%.

Regarding `CC(CCc1ccccc1)NCC(O)c1cccc([N+](=O)[O-])c1` (configuration not stated), the percent response FL1 is 120% (inactive) and the percent response FL8 was found to be 128%.

`CCOc1ccc(NC(=O)COc2ccc(S(=O)(=O)N3CCCC3)cc2)cc1`: the percent response FL1 is 109% (inactive) and the percent response FL8 worked out at 101%.

Consider `CCCN(CCc1ccccc1)C1CCc2c(O)cccc2C1` (configuration not stated), for which the percent response FL1 is 103% (inactive) and the percent response FL8 came to 98.5%.

`Oc1ccc(N=Cc2sc3ccccc3c2Cl)cc1`: the percent response FL1 is 99.5% (inactive) and the percent response FL8 was found to be 93.9%.

In the case of `O=C(Nc1ccc2c(c1)OCCO2)C(c1ccc(F)cc1)N1CCCCC1` (configuration not stated), the percent response FL1 was 114% (inactive) and the percent response FL8 came out at 111%.

`CSc1ccc(CCNC(=O)C2CCN(c3nnc(-n4cccc4)s3)CC2)cc1`: the percent response FL1 is 45.7% (inactive) and the percent response FL8 was found to be 94.2%.

Turning to `N#Cc1cccc(NC(=O)COC(=O)c2ccccc2C(=O)c2ccc(Cl)c([N+](=O)[O-])c2)c1`, the percent response FL1 is 100% (inactive) and the percent response FL8 worked out at 89%.

Take `CC(=O)Nc1ccc(CN2CCC(Oc3ccc(C(=O)N4CCCC4)cc3)CC2)cc1`: the percent response FL1 is 109% (inactive) and the percent response FL8 is 109%.

For the compound `COc1ccc(S(=O)(=O)N2CCCC(C(=O)Nc3ccc(NC(=O)c4ccccn4)cc3)C2)cc1` (configuration not stated), the percent response FL1 is 45.3% (inactive) and the percent response FL8 is 95.6%.

On to `CC(=O)Nc1ccc(Nc2c3ccccc3nc3ccccc23)cc1`, for which the percent response FL1 was 68.8% (inactive) and the percent response FL8 stood at 126%.

On to `C=CCNC(=S)N/N=C/c1ccc(C)s1`, for which the percent response FL1 was 100% (inactive) and the percent response FL8 is 93.3%.

In the case of `CCN1CCC2(CC1)N=C(c1ccc(F)cc1)C(=S)N2C(=O)c1ccc(C)cc1`, the percent response FL1 was 98.4% (inactive) and the percent response FL8 was 96.3%.

For `Cc1ccc(Cl)cc1NC(=O)CN1CCN(S(=O)(=O)N2CCOCC2)CC1`, the percent response FL1 is 99.8% (inactive) and the percent response FL8 came out at 93.1%.

In the case of `CSc1ccc(CNC(=O)c2ccc(NC(=O)C3=CSCCO3)cc2)cc1`, the percent response FL1 was 16.2% (inactive) and the percent response FL8 came to 99.4%.

Take `Cc1ccc(Sc2cc(N3CCOCC3)nc(-c3ccccc3)n2)cc1`: the percent response FL1 was 29.8% (inactive) and the percent response FL8 is 111%.

Take `COc1ccc(OC)c(NC(=O)c2sc3nc(C)cc(C)c3c2N)c1`: the percent response FL1 was 45.6% (inactive) and the percent response FL8 came to 111%.

As to `CC(=O)c1cccc(NC(=O)COc2ccc(S(=O)(=O)N3CCOCC3)cc2)c1`, the percent response FL1 was 112% (inactive) and the percent response FL8 was 104%.

For the compound `CCOc1ccccc1N1C(=O)CC(Sc2nccc(C)n2)C1=O` (configuration not stated), the percent response FL1 is 100% (inactive) and the percent response FL8 was found to be 97.2%.

`O=C(C1CCN(c2nnc(-n3cccc3)s2)CC1)N1CCc2ccccc2C1`: the percent response FL1 is 128% (inactive) and the percent response FL8 stood at 104%.

In the case of `COc1ccc2c(c1OC)C(=O)OC2Nc1nc(-c2ccccc2)cs1` (configuration not stated), the percent response FL1 was 104% (inactive) and the percent response FL8 stood at 92.1%.

As to `OC(CNCc1ccc(Cl)c(Cl)c1)c1ccccc1` (configuration not stated), the percent response FL1 was 106% (inactive) and the percent response FL8 came out at 113%.

Take `COc1ccc(OC)c(S(=O)(=O)N(C)CC(=O)N2CCN(c3ccccc3)CC2)c1`: the percent response FL1 is 95.4% (inactive) and 98.5% (inactive); the percent response FL8 is 99.7% and 105%.

As to `CCOc1ccccc1NC(=O)COc1ccc(S(=O)(=O)N2CCCC2)cc1`, the percent response FL1 was 110% (inactive) and the percent response FL8 turned out to be 107%.

Regarding `COc1ccc(-c2ccnc(SCC(=O)N3CCOCC3)n2)cc1`, the percent response FL1 was 103% (inactive) and the percent response FL8 is 100%.

Consider `Cc1ccc(OCC(=O)Nc2ccc(-c3nc4ncccc4o3)cc2)cc1`, for which the percent response FL1 was 13.3% (inactive) and 14.1% (inactive); the percent response FL8 was 113% and 112%.
